From PubChem BioAssay
An excerpt weighted towards active compounds, which were near 2.2% of everything screened.
aSyn UTR inh: MLPCN primary screen, SNCA 5' untranslated region | alpha-synuclein 5'UTR reporter, inhibitor activity | inhibition, % (tested at 7.5 µM) | 300,000 tested, 0.82% active; in the data active = inhibition above about 60%;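 also: H4 neuroglioblastoma cells stably carrying SNCA 5'UTR luciferase fusion; 0% = DMSO wells and 100% = positive control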
IEC-6 cytotox: cytotoxicity in IEC-6 intestinal epithelial cells, primary screen, cytotoxicity control for KLF5 inhibitor project, cell-based, luminescence | IEC-6 cytotoxicity, luminescence viability | inhibition, % at 5 µM | 290,000 tested, 0.78% active; in the data active = inhibition above about 22%;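 also: 0% = plate median of test compound wells and 100% = cytotoxic reference compound wells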
BaF3 tox: parental Ba/F3 cell viability inhibition, counter-screen for JAK2V617F inhibitor project, murine pro-B, CellTiter-Glo luminescence. CellTiter-Glo ATP luminescence. inhibition, % at 5.6 µM. 220,000 tested, 1.1% active;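 active = inhibition above a per-campaign cutoff, the mean inhibition of all tested compounds plus 3 SD, cut at about 27% in these data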;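 also: 0% = DMSO wells and 100% = JAK Inhibitor I control wells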
KLF5 inh: KLF5 expression inhibitors, primary screen, DLD-1 cells, luminescence. inhibition, % at 5 µM. DLD-1 KLF5 promoter-luciferase reporter. 290,000 tested, 0.23% active;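 active = inhibition above a per-plate limit of that plate's mean compound inhibition plus 3 SD, cut at about 60% in these data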;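 also: 0% = DMSO wells and 100% = LY294002 at 200 µM; higher means less KLF5 promoter-driven luciferase light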
Ba/F3 V617F tox: reduced viability of JAK2V617F-dependent Ba/F3 cells, primary screen, JAK2V617F inhibitor project, cell-based, Ba/F3 EpoR-JAK2V617F, luminescence | 220,000 tested, 1.1% active | ATP luminescence | inhibition, % at 5.6 µM;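 active = inhibition above the campaign mean plus 3 SD over all tested compounds, cut at about 24% in these data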;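 also: cytokine-independent growth of Ba/F3 cells driven by EpoR plus mutant JAK2; 0% = DMSO-treated cells and 100% = JAK inhibitor I control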
APP 5UTR inh: inhibitors of APP translation via 5'UTR reporter, primary screen, APP 5'UTR luciferase, SH-SY5Y cells. SH-SY5Y APP 5'UTR-luciferase reporter, luminescence. inhibition, % at 2 µM. 190,000 tested, 0.82% active;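 active = inhibition above a set limit, derived from the sample mean plus 3 SD, cut at about 45% in these data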
BaF3 tox 2: parental Ba/F3 cell viability inhibition, counter-screen for JAK2V617F inhibitor project, murine pro-B, CellTiter-Glo luminescence; AID 1520, 2009; inhibition, % at 5.6 µM; shares compounds with Ba/F3 V617F tox; cells kept alive by added IL-3; 580 tested, 31% active;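 active = cell growth inhibition above the hit limit set in the earlier mutant JAK2 cell screen, cut at about 27% in these data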;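 also: plate controls were DMSO-treated cells for no effect and JAK Inhibitor I control wells for full effect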
JAK2V617F confrm: viability loss in Ba/F3 EpoR-JAK2V617F cells, confirmation, JAK2V617F inhibitor project, cell-based, luminescence, triplicate; shares compounds with Ba/F3 V617F tox; CellTiter-Glo luminescence; inhibition, % at 5.6 µM; 580 tested, 66% active; AID 1521, 2009;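 active = mean inhibition above the hit cutoff derived in the earlier primary screen, cut at about 25% in these data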;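 also: 0% = DMSO-treated cells and 100% = JAK inhibitor I control wells; higher means lower luminescence from reduced cell ATP and viability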
* hit, by the source's call; ? = inconclusive; . = no result shown.

SMILES | aSyn UTR inh | IEC-6 cytotox | BaF3 tox | KLF5 inh | Ba/F3 V617F tox | APP 5UTR inh | BaF3 tox 2 | JAK2V617F confrm
CCOC(=O)c1ccccc1Nc1cn(C(C)=O)c2ccccc12 | 26 | 1 | 6 | 3 | 1 | -6 | . | .
O=C(Nc1ccccc1F)Nc1ccccc1N1CCCCC1 | 3 | -5 | -7 | -7 | -1 | . | . | .
O=C(CCc1ccccc1)Nc1ccncc1 | -11 | -2 | -4 | -15 | -3 | -20 | . | .
Cn1c(=O)n(C)c2cc(S(=O)(=O)N3CCOCC3)ccc21 | 22 | 2 | 3 | -1 | 2 | -11 | . | .
Cc1nc(NCc2ccccc2)[nH]c(=O)c1CCC(C)C | -24 | 4 | -4 | 13 | 53* | -1 | -1 | -3
O=C(N/N=C/c1cc2c3c(c1O)CCCN3CCC2)c1ccccc1O | 104* | -5 | 5 | 5 | 35* | 85* | 95* | 96*
Cc1ccc2nc(C)cc(Nc3ccc([N+](=O)[O-])cc3)c2c1 | 10 | 6 | 4 | 5 | 38* | 19 | 1 | 82*
CCOC(=O)c1[nH]c(C)c(C(=O)NC2CCCCC2)c1C | 11 | 6 | 6 | -40 | 100* | 0 | -5 | -21
Cc1cccc(N(Cc2ccccc2)C(=O)CCl)c1 | -21 | -3 | 4 | 6 | 57* | 22 | 3 | 98*
OC1(c2ccc(Cl)c(Cl)c2)C[n+]2ccccc2N1Cc1ccccc1 (stereo not given) | 6 | 0 | 3 | -10 | 34* | . | 12 | 48*
CC(C(=O)OCc1nnc(-c2ccccc2)o1)N1C(=O)C2CCCCC2C1=O (stereo not given) | -63 | 6 | 6 | -10 | 1 | -3 | . | .
COCCOC(=O)c1[nH]c2c(c1C)C(=O)CC(c1ccc(F)cc1)C2 (stereo not given) | 1 | 19 | 10 | 9 | 2 | -16 | . | .
Cc1c(NC(=O)COC(=O)c2cc(-c3ccc(-c4ccccc4)cc3)nc3ccccc23)c(=O)n(-c2ccccc2)n1C | -34 | 2 | 21 | -59 | 30* | -100 | 59* | 72*
CCOC(=O)c1cnc2ccc(OCC)cc2c1NCc1ccccc1 | -10 | 12 | -5 | -37 | 24* | 8 | 5 | 31*
Cn1cnc([N+](=O)[O-])c1Sc1nc2ccccc2[nH]1 | 38 | 10 | 10 | -6 | 34* | . | 5 | 44*
NC(=O)c1ccccc1NC(=S)NC(=O)CCc1ccccc1 | 11 | 60* | 7 | 68* | 47* | 71* | 18 | 91*
O=C(NC1CCCCC1)C(c1ccc(O)c(O)c1)N(C(=O)Cn1nnc2ccccc21)c1cccc(O)c1 (stereo not given) | 5 | -6 | 6 | -10 | 0 | -14 | . | .
Cc1sc(NC(=S)NC(=O)c2ccco2)c(C(N)=O)c1C | -92 | -2 | 2 | -8 | 1 | -37 | . | .
CC(C)Oc1ccc(CN=C(N)N=C(N)N)cc1Cl | 14 | -9 | 2 | -27 | 30* | -7 | 40* | 65*
Cc1sc2ncnc(NCc3cccs3)c2c1C | 19 | 12 | 21 | -10 | 34* | -11 | 43* | 64*
[O-][N+]1=c2ccc(Nc3ccccc3)cc2=NC12CCCCC2 | -57 | 10 | 8 | -1 | 42* | 33 | 5 | 98*
COc1ccc(/C=N/n2cnc3c([nH]c4ccc(F)cc43)c2=O)cc1CN1CCCC1 | 17 | 0 | 15 | 28 | 40* | . | 11 | 30*
COCCNC(=O)c1c[nH]c2ccc(S(=O)(=O)N3CCc4ccccc43)cc2c1=O | ? | 6 | 13 | -1 | 67* | 3 | 83* | 86*
CC1(C)CC(=O)C(C=NCCN2CCN(C(=S)Nc3ccc(F)cc3)CC2)=C(O)C1 | -14 | 6 | 5 | -3 | 37* | 0 | 23 | 40*
COc1ccc(-c2csc(NC3OC(=O)c4c3ccc(OC)c4OC)n2)cc1OC (stereo not given) | -9 | 7 | 3 | -16 | 27* | . | 13 | 31*
SMILES | aSyn UTR inh | IEC-6 cytotox | BaF3 tox | KLF5 inh | Ba/F3 V617F tox | APP 5UTR inh | BaF3 tox 2 | JAK2V617F confrm
CCOc1ccccc1NC(=O)CCNC(=O)Cn1ccc2ccccc2c1=O | 6 | 6 | . | -17 | . | . | . | .
O=C1CCN(S(=O)(=O)c2ccc(Br)cc2)CCN1 | -12 | 1 | 8 | -13 | 3 | 3 | . | .
O=C(Nc1ccc(CN2CCOCC2)cc1)c1cc2ccccn2n1 | 72* | 7 | 1 | -55 | 3 | -86 | . | .
COc1ccc(S(=O)(=O)Nc2cc(SCC(=O)O)c(O)c3ccccc23)cc1 | 7 | 20 | . | -81 | . | . | . | .
O=C(c1ccccc1)c1ccccc1N1C(=O)C=CC1=O | 21 | 7 | 2 | -16 | 32* | . | -2 | 26*
CCCc1nc([N+](=O)[O-])c(S(=O)(=O)c2ccccc2)n1CC(C)C | -18 | 13 | 4 | -16 | 29* | 10 | -4 | 33*
COCCCN=C1NN=C(c2cc(C)n(Cc3ccco3)c2C)CS1 | 94* | -1 | 0 | -4 | 79* | 94* | 78* | 97*
COc1ccc(OC)c(N2C(N)=NC(N)=NC23CCCC3)c1 | -14 | -1 | 0 | -22 | 3 | 7 | . | .
COc1cc(/C=C(\C#N)C(N)=O)ccc1OCc1c(C)no[n+]1[O-] | -12 | -6 | 0 | -27 | -5 | . | . | .
C=CCCC(=O)N(C)CCO | 12 | . | . | . | . | . | . | .
CCCCCc1ccc(OCCOCCn2c[n+](C)c3ccccc32)c(CCCCC)c1 | 26 | 16 | 82* | 9 | 101* | 29 | . | .
Cc1ccc(NS(=O)(=O)c2cc3c4c(cccc4c2)C(=O)NC3=O)cc1C | 32 | 15 | 11 | -1 | 25* | . | 45* | 77*
O=C1COc2ccc3ccccc3c21 | -1 | 1 | . | -52 | . | . | . | .
CC(C(=O)OCC(=O)c1ccc(Br)cc1)N1C(=O)C2C3CCC(C3)C2C1=O (stereo not given) | -10 | 5 | . | 11 | . | . | . | .
O=C(O)COc1ccccc1/C=C1\SC(=S)N(c2cccnc2)C1=O | 8 | 6 | -1 | -16 | 82* | . | -4 | 12
CN1CCN(Cc2cc(COCc3ccccc3)c3cccnc3c2O)CC1 | 99* | 5 | 16 | 20 | 38* | 72* | 5 | 29*
CC(=O)N1CCN(c2ccc(NC(=O)c3ccc(Br)o3)cc2Cl)CC1 | -51 | -4 | 2 | -62 | -2 | -12 | . | .
COc1ccc(C(=O)N2CCN(c3cccc(Cl)c3)CC2)cc1 | -4 | 8 | 3 | -5 | -1 | -12 | . | .
CCOC(=O)C1(Cc2cccc(Cl)c2)CCCN(C(=O)C2CC2)C1 (stereo not given) | -33 | -2 | 4 | -5 | 0 | -17 | . | .
